# Measurements from the supplement of paper PMC10849652.
# The full data set covers some 8,800 targets. This sample favours those with a hit. About 0.5% of all pairs of compound and target were hits. A number with no mark means an inactive call.
# How the values were obtained:
# Assay in all cases: log2 fold change, soluble protein after heating vs DMSO (PISA); higher = thermal stabilisation; K562 lysate, 10 uM; active = over 0.2 and 3.5 SD of the protein, either way, in both replicates (recomputed)
# alvocidib = compound: CN1CC[C@H](c2c(O)cc(O)c3c(=O)cc(-c4ccccc4Cl)oc23)[C@H](O)C1 [alvocidib]
# In short: (§1)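 Thermal stability, expressed as log-two fold change relative to solvent controls, is given from duplicates. Crude K562 extract in PBS pH 7.4 with 1 mM MgCl2, at 1 mg/mL protein, was treated with 10 μM compound for 30 min and heated in aliquots for 3 min across 48°C-58°C. After pooling, adjustment to 0.5% NP-40 at 4°C and centrifugation at 21,000xg for 90 min, supernatant protein was measured by TMTpro 16plex LC-MS/MS with channel sums equalised.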
# Tubastatin A = compound: CN1CCc2c(c3ccccc3n2Cc2ccc(C(=O)NO)cc2)C1 [Tubastatin A]
# In short: as §1
# [1] = compound: CNC(=O)C1=CC=CC=C1NC2=NC(=NC=C2Cl)NC3=C(C=C(C=C3)N4CCOCC4)OC
# In short: as §1
# defactinib = compound: CNC(=O)c1ccc(Nc2ncc(C(F)(F)F)c(NCc3nccnc3N(C)S(C)(=O)=O)n2)cc1 [defactinib]
# In short: as §1
# [2] = compound: CNc1nc(-c2ccc3c(N)n[nH]c3c2)cc(N2C[C@@H](C(=O)NC3CCCCC3)CC[C@H]2C)n1
# In short: as §1
# encorafenib = compound: COC(=O)N[C@@H](C)CNc1nccc(-c2cn(C(C)C)nc2-c2cc(Cl)cc(NS(C)(=O)=O)c2F)n1 [encorafenib]
# In short: as §1
# [3] = compound: COC(=O)[C@H](CCSC)NC(=O)C1=C(C=C(C=C1)NC[C@H](CS)N)C2=CC=CC=C2
# In short: as §1
# alisertib = compound: COc1cc(Nc2ncc3c(n2)-c2ccc(Cl)cc2C(c2c(F)cccc2OC)=NC3)ccc1C(=O)O [alisertib]
# In short: as §1
# [4] = compound: COc1cc2nc(-c3cc(F)ccc3O)nc(N[C@@H]3CNC[C@H]3C(C)(C)O)c2cc1OC
# In short: as §1
# gefitinib = compound: COc1cc2ncnc(Nc3ccc(F)c(Cl)c3)c2cc1OCCCN1CCOCC1 [gefitinib]
# In short: as §1
# lapatinib = compound: CS(=O)(=O)CCNCc1ccc(-c2ccc3ncnc(Nc4ccc(OCc5cccc(F)c5)c(Cl)c4)c3c2)o1 [lapatinib]
# In short: as §1
# pictilisib = compound: CS(=O)(=O)N1CCN(Cc2cc3nc(-c4cccc5[nH]ncc45)nc(N4CCOCC4)c3s2)CC1 [pictilisib]
# In short: as §1
# crizotinib = compound: C[C@@H](Oc1cc(-c2cnn(C3CCNCC3)c2)cnc1N)c1c(Cl)ccc(F)c1Cl [crizotinib]
# In short: as §1
# [5] = compound: C[C@H](C1=CC=C(C=C1)C(=O)NC2=C3C=CNC3=NC=C2)N
# In short: as §1
# duvelisib = compound: C[C@H](Nc1ncnc2nc[nH]c12)c1cc2cccc(Cl)c2c(=O)n1-c1ccccc1 [duvelisib]
# In short: as §1
# gandotinib = compound: Cc1cc(Nc2cc(CN3CCOCC3)c3nc(C)c(Cc4ccc(Cl)cc4F)n3n2)n[nH]1 [gandotinib]
# In short: as §1
# tozasertib = compound: Cc1cc(Nc2cc(N3CCN(C)CC3)nc(Sc3ccc(NC(=O)C4CC4)cc3)n2)n[nH]1 [tozasertib]
# In short: as §1
# doramapimod = compound: Cc1ccc(-n2nc(C(C)(C)C)cc2NC(=O)Nc2ccc(OCCN3CCOCC3)c3ccccc23)cc1 [doramapimod]
# In short: as §1
# bafetinib = compound: Cc1ccc(NC(=O)c2ccc(CN3CC[C@H](N(C)C)C3)c(C(F)(F)F)c2)cc1Nc1nccc(-c2cncnc2)n1 [bafetinib]
# In short: as §1
# [6] = compound: Cc1cccc(CC(=O)N2CCc3c2ccc(-c2cn(C)c4ncnc(N)c24)c3F)n1
# In short: as §1
# Sequence of UniProt Q96F86 (Q96F86 whole entry, looked up): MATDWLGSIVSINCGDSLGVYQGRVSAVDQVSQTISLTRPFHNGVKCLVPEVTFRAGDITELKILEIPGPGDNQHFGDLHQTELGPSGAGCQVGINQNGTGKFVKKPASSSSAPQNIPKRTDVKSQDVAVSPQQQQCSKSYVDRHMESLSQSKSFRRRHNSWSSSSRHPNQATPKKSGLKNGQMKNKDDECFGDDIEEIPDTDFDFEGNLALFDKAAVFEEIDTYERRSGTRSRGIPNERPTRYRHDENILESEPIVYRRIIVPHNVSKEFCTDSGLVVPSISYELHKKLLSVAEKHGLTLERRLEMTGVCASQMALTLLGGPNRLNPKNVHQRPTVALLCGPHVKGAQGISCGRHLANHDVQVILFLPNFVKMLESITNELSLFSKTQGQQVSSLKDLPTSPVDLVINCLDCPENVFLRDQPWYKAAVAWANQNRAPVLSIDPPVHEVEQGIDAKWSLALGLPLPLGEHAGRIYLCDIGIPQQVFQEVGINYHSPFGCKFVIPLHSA
# Sequence of UniProt O43427 (O43427 whole entry, looked up): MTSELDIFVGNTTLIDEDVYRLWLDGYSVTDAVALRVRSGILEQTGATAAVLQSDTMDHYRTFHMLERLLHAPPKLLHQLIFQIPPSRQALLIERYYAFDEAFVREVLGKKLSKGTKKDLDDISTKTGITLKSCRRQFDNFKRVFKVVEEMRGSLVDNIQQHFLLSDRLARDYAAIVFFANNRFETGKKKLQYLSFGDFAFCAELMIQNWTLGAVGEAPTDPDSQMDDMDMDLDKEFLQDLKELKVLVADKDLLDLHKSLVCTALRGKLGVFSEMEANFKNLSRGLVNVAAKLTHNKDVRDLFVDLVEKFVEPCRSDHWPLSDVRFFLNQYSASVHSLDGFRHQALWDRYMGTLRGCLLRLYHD
# Sequence of UniProt Q9UI10 (Q9UI10 whole entry, looked up): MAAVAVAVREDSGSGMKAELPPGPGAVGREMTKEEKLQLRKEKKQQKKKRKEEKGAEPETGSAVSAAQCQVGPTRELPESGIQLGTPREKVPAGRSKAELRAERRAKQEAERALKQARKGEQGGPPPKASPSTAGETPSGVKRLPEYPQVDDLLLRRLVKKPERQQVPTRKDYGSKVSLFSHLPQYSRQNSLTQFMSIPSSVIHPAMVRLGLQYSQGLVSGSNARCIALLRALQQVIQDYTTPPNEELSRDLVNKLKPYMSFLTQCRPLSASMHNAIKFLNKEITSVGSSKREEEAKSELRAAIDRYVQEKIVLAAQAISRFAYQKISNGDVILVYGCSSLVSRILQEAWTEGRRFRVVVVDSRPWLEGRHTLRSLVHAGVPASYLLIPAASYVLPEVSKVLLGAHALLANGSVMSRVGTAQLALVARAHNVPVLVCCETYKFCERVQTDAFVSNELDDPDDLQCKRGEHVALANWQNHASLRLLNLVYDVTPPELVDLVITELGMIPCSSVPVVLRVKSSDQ
# Sequence of UniProt Q8NFI3 (Q8NFI3 whole entry, looked up): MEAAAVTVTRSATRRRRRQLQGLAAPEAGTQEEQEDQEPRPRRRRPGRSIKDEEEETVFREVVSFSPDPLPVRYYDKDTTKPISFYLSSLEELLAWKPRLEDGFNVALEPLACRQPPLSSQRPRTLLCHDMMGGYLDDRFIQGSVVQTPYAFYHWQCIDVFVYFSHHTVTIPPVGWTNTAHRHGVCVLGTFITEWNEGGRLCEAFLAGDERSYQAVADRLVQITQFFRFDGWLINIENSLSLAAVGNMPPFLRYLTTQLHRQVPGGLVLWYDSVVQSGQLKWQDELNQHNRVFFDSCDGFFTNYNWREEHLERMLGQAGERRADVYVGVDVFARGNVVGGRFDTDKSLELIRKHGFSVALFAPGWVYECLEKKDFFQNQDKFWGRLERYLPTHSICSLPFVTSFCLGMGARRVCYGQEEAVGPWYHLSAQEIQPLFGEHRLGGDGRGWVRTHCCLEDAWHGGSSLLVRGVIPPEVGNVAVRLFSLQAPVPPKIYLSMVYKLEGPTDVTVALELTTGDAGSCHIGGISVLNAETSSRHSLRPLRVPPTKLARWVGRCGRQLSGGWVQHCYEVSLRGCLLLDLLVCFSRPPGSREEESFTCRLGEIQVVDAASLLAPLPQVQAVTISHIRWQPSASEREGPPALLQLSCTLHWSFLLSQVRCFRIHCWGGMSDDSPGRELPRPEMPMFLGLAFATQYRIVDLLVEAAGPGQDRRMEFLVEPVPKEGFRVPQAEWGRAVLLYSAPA
# Sequence of UniProt P11413 (P11413 whole entry, looked up): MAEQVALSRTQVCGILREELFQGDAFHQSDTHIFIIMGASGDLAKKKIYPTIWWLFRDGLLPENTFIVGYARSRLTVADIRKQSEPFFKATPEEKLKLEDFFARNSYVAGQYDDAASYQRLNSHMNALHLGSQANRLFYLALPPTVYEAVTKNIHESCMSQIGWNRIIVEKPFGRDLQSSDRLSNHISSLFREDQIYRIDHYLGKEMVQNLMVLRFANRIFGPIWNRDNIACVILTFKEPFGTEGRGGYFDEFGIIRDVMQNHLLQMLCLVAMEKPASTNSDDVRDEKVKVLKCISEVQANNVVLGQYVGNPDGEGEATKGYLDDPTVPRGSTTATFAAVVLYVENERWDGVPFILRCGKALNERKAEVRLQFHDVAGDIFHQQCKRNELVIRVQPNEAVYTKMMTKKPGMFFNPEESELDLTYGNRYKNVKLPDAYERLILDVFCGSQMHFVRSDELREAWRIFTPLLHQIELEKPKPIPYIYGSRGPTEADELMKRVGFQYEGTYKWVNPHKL
# Sequence of UniProt O75477 (O75477 whole entry, looked up): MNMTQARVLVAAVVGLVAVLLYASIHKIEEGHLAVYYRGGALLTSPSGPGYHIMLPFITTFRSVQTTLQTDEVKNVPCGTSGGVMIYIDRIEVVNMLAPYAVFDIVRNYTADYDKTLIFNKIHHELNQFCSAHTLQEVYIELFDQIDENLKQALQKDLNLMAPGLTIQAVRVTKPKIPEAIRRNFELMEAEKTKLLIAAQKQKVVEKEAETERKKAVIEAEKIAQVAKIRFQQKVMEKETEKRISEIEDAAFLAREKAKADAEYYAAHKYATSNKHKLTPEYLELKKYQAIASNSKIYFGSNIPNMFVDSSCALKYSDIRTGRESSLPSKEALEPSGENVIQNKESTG
Target,log2 fold change (alvocidib),log2 fold change (Tubastatin A),log2 fold change [1],log2 fold change (defactinib),log2 fold change [2],log2 fold change (encorafenib),log2 fold change [3],log2 fold change (alisertib),log2 fold change [4],log2 fold change (gefitinib),log2 fold change (lapatinib),log2 fold change (pictilisib),log2 fold change (crizotinib),log2 fold change [5],log2 fold change (duvelisib),log2 fold change (gandotinib),log2 fold change (tozasertib),log2 fold change (doramapimod),log2 fold change (bafetinib),log2 fold change [6]
EIF2B4 isoform 2 (UniProt Q9UI10),-0.015,-0.025,0.013,0.035,0.02,0.018,0.162,-0.014,0.016,0,-0.041,0.007,-0.037,-0.021,-0.013,-0.048,-0.01,-0.012,-0.058,0.044
ENGASE (UniProt Q8NFI3),-0.144,-0.02,0.043,-0.011,0.02,0.018,-0.056,0.025,-0.015,0.018,-0.02,0,0.011,-0.048,-0.025,0.116,0.051,0.033,0.003,0.148
ERLIN1 (UniProt O75477),0.006,-0.058,-0.001,-0.024,-0.066,0.086,-0.216 (active),-0.007,-0.028,0.035,-0.041,-0.01,0.032,-0.094,-0.011,0.033,0.019,0.048,-0.027,0.03
FIBP (UniProt O43427),0.03,0.003,0.05,0.1,-0.079,0.036,0.094,0.012,0.002,-0.005,-0.016,-0.074,-0.08,0.003,0.073,-0.031,0.05,-0.038,-0.025,0.094
G6PD isoform 2 (UniProt P11413),0.029,-0.068,0.013,0.031,0.009,-0.025,0.145,0.021,-0.017,-0.023,0.018,-0.022,-0.03,0.094,-0.023,-0.063,-0.003,-0.015,0.037,-0.035
EDC3 (UniProt Q96F86),-0.045,-0.1,0.003,0.009,0.038,0.019,-0.071,0.025,-0.02,-0.042,-0.007,-0.034,-0.012,-0.021,0.014,0.032,-0.007,0.024,-0.008,-0.003
